From PubChem BioAssay (NCI) come the findings set out here.

The structures appear in SMILES notation. Compounds without any hit were thinned out: in the full panel of roughly 83,000, 20% have a hit.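 48-hour exposure, single concentration, 96-well plates; percent growth endpoint where 0 means no net growth. Active: below 10.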 Calls of active or inactive are those of the source.

The assay has as its system HL-60(TB) leukemia. The assay is described as follows: NCI-60 one-dose screen, 48 h (100 = growth as untreated, 0 = no growth, -100 = all killed). Conditions: 10 µM unless noted.
For `COC(=O)[C@H](NC(=O)C1(C)CCC[C@]2(C)[C@H]3C[C@H]4C(C(C)C)=C[C@]3(CC[C@@H]12)[C@@H]1C(=O)CCC(=O)[C@@H]14)C(C)C` (some centres undefined), the growth is 103% (inactive).

With `Cc1ccccc1COc1ccc(-c2onc(C)c2-c2ccc(Cl)cc2)cc1`, the growth is 17.7% (inactive).

As for `COc1ccc(OC)c(NC(=O)c2cc(S(=O)(=O)N3CCc4ccccc43)ccc2OC)c1`, the growth is 107% (inactive).

Consider `COC(=O)c1ccc(NC(=O)CSc2nc3ccccc3c(=O)n2-c2ccccc2)cc1`, for which the growth was 93.2% (inactive).
